The panel holds about 83,000 compounds, 20% with a hit somewhere; the sample as a whole holds those more often.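 Treatment: one concentration, 48 hours, 96-well format. Scoring: percent growth, with anything below 10 considered active.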 Active and inactive are the calls of the source.
Tested on: RXF 393 renal
Assay: NCI-60 one-dose screen, 48 h (100 = growth as untreated, 0 = no growth, -100 = all killed)
Conditions: 10 µM unless noted

Compound | growth
O=C(Nc1ccccn1)[C@H](O)[C@@H](O)C(=O)N1CCOCC1 | 119% (inactive)
CC(C)(C)N1CC(OC(N)=O)C1 | 29.1% (inactive)
O=C(NC1CCOCC1)c1ccc2c(c1)CN(c1ncc(Cc3cccc(-n4cccn4)c3)s1)CC2 | 73.7% (inactive)
CN1C[C@@H](c2ccc(Cl)cc2)[C@]2(NC(=S)N(c3ccc(F)c(Cl)c3)C2=O)[C@@]12C(=O)NC1C=CC(Cl)=C[C@H]12 (stereo partly specified) | 21.3% (inactive)
CCCN1CCN(c2ccc3nc(-c4ccc5nc(-c6ccc(OCC)c(OCC)c6)[nH]c5c4)[nH]c3c2)CC1 | -92.3% (active)
NC(=S)c1csc(CCNC(=O)c2ccccc2)n1 | 128% (inactive)
CCN(CCO)CC(=O)c1cc(Cl)cc(Cl)c1Cl | 93.7% (inactive)
C=CC(=O)Nc1cccc(C)c1Nc1cc(-c2cccnc2Cc2c(C)c(OC)cc(OC)c2C)ncn1 | -0.169% (active)
N#Cc1c(NC(=O)c2ccccc2I)sc2c1CCCC2 | -10.4% (active)
C#CC[C@H](N)C(=O)O | 114% [20 µM] (inactive)
COc1ccc(-n2ncn(CCCCCCn3cnn(-c4ccc(OC)cc4)c3=O)c2=O)cc1 | 98.2% (inactive)
CC(C)OC(=O)OCOP(=O)(OCOC(=O)OC(C)C)C1CCCN(O)C1=O (stereo unspecified) | 8.56% (active)
O=C(/C=C/C12c3ccccc3C(c3ccccc31)C1C(=O)N(c3ccc(Cl)cc3)C(=O)C12)c1ccccn1 (stereo unspecified) | -88.6% (active)
Cc1ccc(S(=O)(=O)N(CC[C@@H]2C[C@H]2c2cc3ccccc3o2)C(=O)NC2CCCCC2)cc1 | 106% (inactive)
COc1cc2c(cc1OC)-c1ccc3cc4c(cc3c1N(CCCN1CCCCC1)C2)OCO4 | 43.8% (inactive)
COc1cc2cc(Oc3ccc(NC(=O)Nc4cc(C(F)(F)F)cc(C(F)(F)F)c4)cc3)c(C)nc2cc1OCCN1CCCCC1 | 31.8% (inactive)
CCN(CC)CCOC(=O)Nc1ccccc1Cl | 117% (inactive)
COc1cc(CNC(=O)/C=C/C=C/c2ccc3c(c2)OCO3)ccc1OCc1cn(-c2ccc(Cl)c(Cl)c2)nn1 | -24% (active)
N#C/C=C(\c1ccc([N+](=O)[O-])cc1)n1nnc2cc(Cl)c(Cl)cc21 | 0.579% (active)
CNC(=O)c1c(NC(=O)c2ccc(C(C)(C)C)cc2)sc2c1CCC(=O)C2 | -11.3% (active)
CCCCOc1ccc(NC(=O)n2nc(N=NN(C)C)c3ccc(Cl)cc32)cc1 | 112% (inactive)
CC[C@@H](C[C@H](CCO)c1ccccc1)c1cc2ccccc2o1 | 96.9% (inactive)
N=c1ccn2c(n1)OC1C(O)C(CO)OC12 (stereo unspecified) | 28.7% (inactive)
Cc1cc(N2CCCCC2)nc(N(CCNc2ccnc3cc(Cl)ccc23)Cc2ccccn2)n1 | 30.7% (inactive)
CCOc1ccc2nc(-c3cccc(OCC(=O)NC(C)C)c3)nc(Nc3ccc(-c4cn[nH]c4)cc3)c2c1 | -43.7% (active)
C=C1C(=O)O[C@H]2[C@H]1CC/C(Cn1cc(CNCCc3c[nH]c4ccc(Cl)cc34)nn1)=C\CC[C@@]1(C)O[C@@H]21 | 16% (inactive)
CS(=O)(=O)c1ccc(-c2nc3cc(Cl)ccc3n2CC(=O)N/N=C/c2ccc(Cl)cc2)cc1 | -25.1% (active)

Tested on: SF-268 CNS
Assay: as above
Conditions: 10 µM unless noted

Compound | growth
Nc1ccc(CCCCc2ccccc2)c(Cl)c1 | 83% (inactive)
Nc1ccc(S(=O)(=O)Nc2ccsc2-c2nc(-c3ccccc3)no2)cc1 | 67.2% (inactive)
C=C(CNCCc1ccc(O)cc1)[C@@H]1CC[C@]2(COC3CCCCO3)CC[C@]3(C)[C@H](CC[C@@H]4[C@@]5(C)CCC(NCCO)C(C)(C)[C@@H]5CC[C@]43C)[C@@H]12 (stereo partly specified) | -87.9% (active)
OC(COc1cccc2ccccc12)CN1CCN(c2ccccc2)CC1 (stereo unspecified) | 103% (inactive)
Cc1[nH]c(-c2nc3ccccc3[nH]2)c(C)c1C(=O)N1CCc2sccc2C1 | 97.3% (inactive)
CC(C)n1nc(C#Cc2cccc(NC(=O)c3cccc(C(F)(F)F)c3)c2)c2c(N)ncnc21 | 3.1% (active)
Cc1cc(NS(=O)(=O)c2ccccc2)c(OS(=O)(=O)c2ccccc2)cc1C | 105% (inactive)
OCCCCc1nccc2c1[nH]c1ccccc12 | 105% (inactive)
C=C(C)[C@@H]1CC[C@]2(CNCCO)CC[C@]3(C)[C@H](CC[C@@H]4[C@@]5(C)CCC(N)[C@@](C)(CO)[C@@H]5CC[C@]43C)[C@@H]12 (stereo partly specified) | 10.1% (inactive)
OC(c1cccc(OCc2ccccc2)c1)c1nnc(-c2ccccc2)o1 (stereo unspecified) | 95.3% (inactive)
Cl.[Pt].[c-]1ccccc1-c1ccccn1.c1ccc(P(c2ccccc2)C([PH+](c2ccccc2)c2ccccc2)[PH+](c2ccccc2)c2ccccc2)cc1 | 27.6% (inactive)
COc1cc2c(c(OC)c1OC)C(=O)/C(=C/c1cc(C)c(O)c(C)c1)S2 | 56.4% (inactive)
O=C(Nc1ccccn1)[C@H](O)[C@@H](O)C(=O)N1CCOCC1 | 106% (inactive)
CC(C)(C)N1CC(OC(N)=O)C1 | 109% (inactive)
O=C(NC1CCOCC1)c1ccc2c(c1)CN(c1ncc(Cc3cccc(-n4cccn4)c3)s1)CC2 | 80.4% (inactive)
CN1C[C@@H](c2ccc(Cl)cc2)[C@]2(NC(=S)N(c3ccc(F)c(Cl)c3)C2=O)[C@@]12C(=O)NC1C=CC(Cl)=C[C@H]12 (stereo partly specified) | 54% (inactive)
CCCN1CCN(c2ccc3nc(-c4ccc5nc(-c6ccc(OCC)c(OCC)c6)[nH]c5c4)[nH]c3c2)CC1 | 15.8% (inactive)
NC(=S)c1csc(CCNC(=O)c2ccccc2)n1 | 111% (inactive)
CCN(CCO)CC(=O)c1cc(Cl)cc(Cl)c1Cl | 97.5% (inactive)
C=CC(=O)Nc1cccc(C)c1Nc1cc(-c2cccnc2Cc2c(C)c(OC)cc(OC)c2C)ncn1 | 6.81% (active)

Compound | growth
N#Cc1c(NC(=O)c2ccccc2I)sc2c1CCCC2 | 58.1% (inactive)
C#CC[C@H](N)C(=O)O | 99.8% [20 µM] (inactive)
COc1ccc(-n2ncn(CCCCCCn3cnn(-c4ccc(OC)cc4)c3=O)c2=O)cc1 | 91.4% (inactive)
CC(C)OC(=O)OCOP(=O)(OCOC(=O)OC(C)C)C1CCCN(O)C1=O (stereo unspecified) | 26.5% (inactive)
O=C(/C=C/C12c3ccccc3C(c3ccccc31)C1C(=O)N(c3ccc(Cl)cc3)C(=O)C12)c1ccccn1 (stereo unspecified) | 8.62% (active)
Cc1ccc(S(=O)(=O)N(CC[C@@H]2C[C@H]2c2cc3ccccc3o2)C(=O)NC2CCCCC2)cc1 | 98.8% (inactive)
COc1cc2c(cc1OC)-c1ccc3cc4c(cc3c1N(CCCN1CCCCC1)C2)OCO4 | 44.8% (inactive)
COc1cc2cc(Oc3ccc(NC(=O)Nc4cc(C(F)(F)F)cc(C(F)(F)F)c4)cc3)c(C)nc2cc1OCCN1CCCCC1 | -49.3% (active)
CCN(CC)CCOC(=O)Nc1ccccc1Cl | 102% (inactive)
COc1cc(CNC(=O)/C=C/C=C/c2ccc3c(c2)OCO3)ccc1OCc1cn(-c2ccc(Cl)c(Cl)c2)nn1 | 18% (inactive)
N#C/C=C(\c1ccc([N+](=O)[O-])cc1)n1nnc2cc(Cl)c(Cl)cc21 | 20.3% (inactive)
CNC(=O)c1c(NC(=O)c2ccc(C(C)(C)C)cc2)sc2c1CCC(=O)C2 | 14% (inactive)
CCCCOc1ccc(NC(=O)n2nc(N=NN(C)C)c3ccc(Cl)cc32)cc1 | 102% (inactive)
CC[C@@H](C[C@H](CCO)c1ccccc1)c1cc2ccccc2o1 | 91.2% (inactive)
N=c1ccn2c(n1)OC1C(O)C(CO)OC12 (stereo unspecified) | 40.9% (inactive)
Cc1cc(N2CCCCC2)nc(N(CCNc2ccnc3cc(Cl)ccc23)Cc2ccccn2)n1 | 71.8% (inactive)
CCOc1ccc2nc(-c3cccc(OCC(=O)NC(C)C)c3)nc(Nc3ccc(-c4cn[nH]c4)cc3)c2c1 | 12.6% (inactive)
C=C1C(=O)O[C@H]2[C@H]1CC/C(Cn1cc(CNCCc3c[nH]c4ccc(Cl)cc34)nn1)=C\CC[C@@]1(C)O[C@@H]21 | 77.9% (inactive)
CS(=O)(=O)c1ccc(-c2nc3cc(Cl)ccc3n2CC(=O)N/N=C/c2ccc(Cl)cc2)cc1 | 50.2% (inactive)
